# Measured values as given in PubChem BioAssay AID1878 (Sanford-Burnham Center for Chemical Genomics, 2009).
# About 200 (20%) of roughly 1,000 compounds were called active. Rule as the data show it: active = inhibition above about 55%; inactive = the rest. These entries were drawn from the full list. Potency and affinity values are given separately.
# Target: Dual specificity protein phosphatase 3 (Homo sapiens) (UniProt P51452)
# Assay: VHR1 phosphatase inhibitors, biochemical (AID 1878)
# Conditions: recombinant VHR phosphatase, fluorogenic substrate; at 13.3 µM; hits give high values
# Dual specificity protein phosphatase 3 (Homo sapiens), sequence (P51452 whole entry, looked up): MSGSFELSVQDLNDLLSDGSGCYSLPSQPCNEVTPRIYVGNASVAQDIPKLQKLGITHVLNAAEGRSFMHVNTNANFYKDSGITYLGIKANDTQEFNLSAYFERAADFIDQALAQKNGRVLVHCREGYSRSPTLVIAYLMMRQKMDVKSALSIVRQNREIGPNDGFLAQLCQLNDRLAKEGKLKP
row,Compound,inhibition
1,COC(=O)c1cccc(CSC(=S)N2CCCC2)c1,-7.9% (inactive)
2,O=C(Nc1ccc2nc3n(c(=O)c2c1)CCCC3)c1ccccc1F,-11.4% (inactive)
3,CCOC(=O)c1sc(=NC(=O)c2c(F)cccc2F)n(C)c1C,26.7% (inactive)
4,CCc1c(C)nc2c(-c3ccccc3)c(-c3ccccc3)[nH]n2c1=O,1.4% (inactive)
5,CCN(CC)CCCNC(=O)c1cn(C)c2ccc(S(=O)(=O)N(C)C3CCCCC3)cc2c1=O,-8.9% (inactive)
6,CC1CC(C)CN(CCCNC(=O)C2CCCN(S(=O)(=O)N3CC(C)CC(C)C3)C2)C1 (centres undefined),20.9% (inactive)
7,COc1ccc(NC2CCCN(C(=O)c3ccc(CSC)o3)C2)cc1OC (centres undefined),20.5% (inactive)
8,Cn1nc(C(=O)NCCCN2CCCCC2)c2c1-c1ccccc1S(=O)(=O)C2,-6.6% (inactive)
9,COc1cc(NC(=O)CCc2nnc3ccc(N4CCCCC4)nn23)cc(OC)c1OC,-6.5% (inactive)
10,O=C(O)CCN1C(=O)/C(=C/c2cn(-c3ccccc3)nc2-c2cccs2)SC1=S,98% (active)
11,COc1ccc(-c2nnc(SC(C)C(=O)NNC(=O)c3ccc(C)cc3)o2)cc1 (centres undefined),-2.9% (inactive)
12,Cn1nc([N+](=O)[O-])c2c(-c3nc4ccccc4s3)c(N)n(C3CCCCC3)c2c1=O,97.9% (active)
13,CCOc1ccc(S(=O)(=O)N2CCOCC2)cc1NC(=O)CSCC(=O)Nc1cccc(C)c1,-2.1% (inactive)
14,COCCCNC(=O)c1ccc(CS(=O)(=O)c2ccccc2OC)o1,-5.7% (inactive)
15,Cc1ccc2nc(-c3ccncc3)cc(C(=O)Nc3ccc(OC(F)F)cc3)c2c1,69.1% (active)
16,O=C(COc1ccccc1)Nc1ccncc1Cl,8.7% (inactive)
17,O=c1[nH]c(=O)c2nc3c4ccccc4c4ccccc4c3nc2[nH]1,80.4% (active)
18,O=S(=O)(c1cc(Cl)ccc1Cl)N1CCc2ccccc21,-1.3% (inactive)
19,CCCc1cc(SCC(=O)Nc2c(C)n(C)n(-c3ccccc3)c2=O)n2c(nc3ccccc32)c1C#N,98.7% (active)
20,CCc1ccc2nc(NC(=O)c3ccc4c(=O)[nH]c(CN5CCOCC5)nc4c3)sc2c1,66.5% (active)
21,Cc1ccc2[nH]c(CN3CCN(C)C(CCO)C3)c(C)c2c1 (centres undefined),-2.5% (inactive)
22,O=C1CN(C(=O)c2ccccc2)C(c2ccccc2)c2cc(F)ccc2N1 (centres undefined),-4.4% (inactive)
23,Clc1nccnc1N/N=C/c1ccc(Br)cc1,1.6% (inactive)
24,O=C(CSc1nnc(-c2ccccc2)o1)c1ccc2c(c1)OCCO2,-8.7% (inactive)

row,Compound,inhibition
1,COCCn1c(SCC(=O)Nc2cccc(C)n2)nnc1-c1ccco1,3.1% (inactive)
2,COc1ccc(OC)c(NC(=O)Cc2coc3ccc4ccccc4c23)c1,-4.5% (inactive)
3,Clc1ccc(Cl)c(OCCCCN2CCCCC2)c1,-4.8% (inactive)
4,CCC1CCCCN1CCCNC(=O)C1CC(=O)N(CCc2ccccc2)C1 (centres undefined),20.9% (inactive)
5,O=C(NCCN1CCOCC1)C(=O)NCC1OCCCN1S(=O)(=O)c1ccc(F)cc1 (centres undefined),-15.9% (inactive)
6,O=[N+]([O-])CC(c1ccc(F)cc1)c1c[nH]c2ccccc12 (centres undefined),-0.1% (inactive)
7,CC1CCCC(C)N1/N=C/c1ccc(O)c(O)c1 (centres undefined),2.9% (inactive)
8,COc1ccc(N=C2C(=O)Nc3ccc(C)c(Br)c32)cc1,7.8% (inactive)
9,COc1cccc(/C=N/Nc2ncnc3c2[nH]c2ccc(C)cc23)c1OC,97.6% (active)
10,O=C1NN(c2ccccc2)C(=O)/C1=C\c1ccccc1,5.2% (inactive)
11,CCOC(=O)c1sc2nc(C)nc(NCc3ccc(Cl)cc3)c2c1C,0.5% (inactive)
12,OC(CN1CCC(Cc2ccccc2)CC1)c1ccccc1 (centres undefined),3.5% (inactive)
13,CCC(N)Cc1c[nH]c2ccccc12 (centres undefined),14.4% (inactive)
14,COc1ccc(Br)cc1/C=N/n1nnnc1N,5.9% (inactive)
15,Cc1ccc2c(c1)c(CC(=O)Nc1ccc(C)c(F)c1)c(C(=O)O)n2C,-6.8% (inactive)
16,CCOc1ccc2nc(N3CCCC(C(=O)NCCCN4C(C)CCCC4C)C3)sc2c1 (centres undefined),-12.1% (inactive)
17,CC(C)c1cc(N=NC(N)=O)cc(C(C)C)c1O,0.5% (inactive)
18,COc1cccc(CC(NC(C)=O)C(=O)NC2CCN(C(=O)c3ccc(Cl)cc3)CC2)c1 (centres undefined),0.6% (inactive)
19,COc1cc(CNc2ccc(N3CCN(C(C)=O)CC3)cc2)ccc1OCc1ccc(F)cc1,-8.4% (inactive)
20,CCOc1cc2[nH]c(=S)n(Cc3ccc(C(=O)NCCN(CC)CC)cc3)c(=O)c2cc1OCC,-9.2% (inactive)
21,CCc1nnc(NC(=O)CCNC(=O)c2ccco2)s1,-5.4% (inactive)
22,COc1cc(NC(=O)CSc2ncnc3sc4c(c23)CCCC4)c(C(=O)O)cc1OC,55.5% (active)
23,COc1ccc(-c2csc3ncn(Cc4ccccc4)c(=O)c23)cc1,-2.5% (inactive)
24,CCN1CCN(Cc2nnc(-c3ccc(C)cc3)o2)CC1,-3.3% (inactive)

row,Compound,inhibition
1,CC(Cc1n[nH]c(=S)n1N)c1ccccc1 (centres undefined),-2.8% (inactive)
2,O/N=C/c1ccc2cccc(OCc3ccccc3)c2n1,-5.4% (inactive)
3,Cc1ccc2c(c1)N(CC(=O)NCCCN1CCCCC1)C(=O)CO2,2.3% (inactive)
4,CC(C)(C)c1cc(=O)n2[nH]c(N)nc2n1,-15.2% (inactive)
5,CC1Cc2cc(-c3csc(N)n3)ccc2O1 (centres undefined),7.6% (inactive)
6,COCCCN(CC(=O)Nc1ccc(N2CCOCC2)cc1)S(=O)(=O)c1ccc(Cl)cc1,-3.7% (inactive)
7,CC(C)OCCCNc1ncnc2c1nc1n2CCCC1,-2.4% (inactive)
8,COc1cc(NC(=O)c2noc(C)c2[N+](=O)[O-])c(OC)cc1Cl,-2.3% (inactive)
9,COc1ccccc1NC(=O)C1CCCN(S(=O)(=O)c2ccc3c(c2)CC(C)N3C(C)=O)C1 (centres undefined),17.3% (inactive)
10,Cc1ccc(-n2cccn2)c([C@@H]2C[C@H]3CN(C)C(=O)[C@]34CCCN24)c1,-6.3% (inactive)
11,Cc1ccc(NC(=O)NCCN2CCCCC2)cc1C,-2% (inactive)
12,NC(=O)NC(=O)C(Nc1ccc(N2CCCCC2)cc1)c1ccccc1 (centres undefined),3.2% (inactive)
13,COc1ccc(/C=C2\N=C(C)OC2=O)cc1OC,-5.7% (inactive)
14,O=C(c1cc(C2CC2)on1)N1CCCC(N2CCN(c3ccc(F)cc3)CC2)C1 (centres undefined),0.4% (inactive)
15,CC(C)(C)CC(=O)Nc1ccc(-c2nnc3n2CCCCC3)cc1,27.9% (inactive)
16,Cc1cc(OCC(=O)Nc2ccc(N3CCN(C(=O)c4ccco4)CC3)cc2)cc(C)c1Cl,94.6% (active)
17,NC(=O)c1ccc(C(=O)N/N=C/c2cccc(Oc3ccccc3)c2)cc1,-0.5% (inactive)
18,COc1ccc(N(C(=O)c2snc(C(N)=O)c2N)C(C(=O)NC2CCCC2)c2ccc(F)cc2)c(OC)c1 (centres undefined),-0.8% (inactive)
19,Nc1c2c(nc3c1CCCC3)CCCC2 (tested in a mixture with another compound),-12.1% (inactive)
20,O=C(Cn1c2ccccc2c2nc3n(c(=O)c21)CCS3)N1CCCC1,-3.8% (inactive)
21,O=C(Nc1ccc2oc(-c3cccnc3)nc2c1)c1ccc2c(c1)OCCO2,62.5% (active)
22,O=C(CN1CCCCC1)N/N=C/c1cccc(Cl)c1,-9.7% (inactive)
23,O=C(Nc1ccccc1Cl)c1cc2ccccc2o/c1=N\O,-1% (inactive)
24,CN1C=CC=C/C1=C1/SC(=S)N(Cc2ccccc2)C1=O,-8% (inactive)

row,Compound,inhibition
1,O=C(CCCC(=O)N(CC(=O)NC1CCCC1)c1cccc(F)c1)Nc1ccccn1,-10.4% (inactive)
2,C/C(=N\NC(=O)c1ccc(OC2OCCOC2Oc2ccc(C(=O)N/N=C(\C)c3ccncc3)cc2)cc1)c1ccncc1 (centres undefined),92.7% (active)
3,COCCN(CC1CCCN(C2Cc3ccccc3C2)C1)C(=O)CSC (centres undefined),-11.6% (inactive)
4,COc1ccc2c(C)nc(N/C(N)=N/S(=O)(=O)c3ccc(C)cc3)nc2c1,26.9% (inactive)
5,CC1=C(C(=O)OC(C)C)C(c2ccc3c(c2)OCO3)NC(=O)N1 (centres undefined),-7.6% (inactive)
6,COc1ccc(C2NN=C(c3ccc(C)cc3)S2)cc1 (centres undefined),-9.5% (inactive)
7,O=c1[nH]c2ccccc2nc1/C=C/c1ccc(Cl)cc1,14.9% (inactive)
8,COc1cc(/C=N/NC(=O)c2ccc3c(c2)OCO3)ccc1O,-2% (inactive)
9,COc1cccc(-c2ocnc2C(=O)Nc2ccc(N3CCOCC3)cc2N2CCOCC2)c1,-5.2% (inactive)
10,Cc1cc(OCc2cc(C(=O)N(C)CCCN3CCOCC3)no2)cc(C)c1Cl,-10.5% (inactive)
11,CCC(=O)N1CCc2cc(S(=O)(=O)CCC(=O)NCc3ccc(OC)cc3)ccc21,20% (inactive)
12,CCN(CC)CCCN(Cc1cc2cc3c(cc2[nH]c1=O)OCO3)C(=S)NCCCN(C)C,-12.7% (inactive)
13,c1ccc(-c2ccnc3nc(N4CCN(c5ccccc5)CC4)nn23)cc1,19% (inactive)
14,Cc1c(C)c2cc(Cl)c(OCC(=O)NC3CC(C)(C)NC(C)(C)C3)cc2oc1=O,-11.9% (inactive)
15,CC(=O)Nc1cccc(C(=O)NC(C)c2ccc(-n3ccnc3)cc2)c1 (centres undefined),1.8% (inactive)
16,CC(O)CNc1nc2c(c(=O)n(Cc3ccc(Cl)cc3)c(=O)n2C)n1C (centres undefined),27.1% (inactive)
17,COC(=O)c1ccc(CN2CCCC(CNC(=O)Cc3ccc(OC)cc3)C2)cc1 (centres undefined),-1% (inactive)
18,c1cncc(-c2nc(-c3ccc4c(c3)OCCO4)cs2)c1,-10.9% (inactive)
19,CCOc1ccc(-c2cc(C(=O)NCCCN3CCCC3)c3ccccc3n2)cc1,-16.4% (inactive)
20,O=C(COc1ccccc1)NCCc1cnc[nH]1,-4.2% (inactive)
21,COc1cc(-c2c(NC(=O)c3ccco3)oc3ccccc3c2=O)cc(OC)c1OC,-9.9% (inactive)
22,COc1ccc(CCNC(=O)CCNC(=O)N2CC(=O)Nc3ccccc32)cc1OC,-7.1% (inactive)
